# Source: PubChem
# A selection: hits, their analogues and other compounds. The true share with any hit is near 4.1%.
# DAX1 inh-1 = DAX1 (NR0B1) inhibitors, primary screen, cell-based, HEK293, Gal4-DAX1, luciferase luminescence | inhibition, % at 6.75 µM | 0.99% of 340,000 active | Nuclear receptor subfamily 0 group B member 1 (Homo sapiens), P51843 | HEK293 Gal4-DAX1 luciferase reporter;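 active means inhibition above the mean over all tested compounds plus 3 SD, cut at about 4.2% in these data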;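 further: 0% = DAX1-transfected cells with DMSO and 100% = empty-vector control cells with DMSO; inhibition shows as a rise in luminescence from relieved DAX1 repression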
# DAX1 inh-2 = DAX1 (NR0B1) inhibitors on StAR promoter, primary screen, cell-based, luminescence, SF-1 (NR5A1), full-length DAX-1. AID 652010, 2013. inhibition, % at 6.8 µM. 1.1% of 370,000 active. HEK293T StAR-luciferase reporter, SF-1/DAX-1 repression relief;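 active means inhibition above the mean over all tested compounds plus 3 SD, cut at about 3.6% in these data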;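 further: 0% = DAX-1 cells with DMSO and 100% = cells lacking DAX-1 with DMSO; higher inhibition means more luminescence from relief of DAX-1 repression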
# ssDAF-12 act = S. stercoralis DAF-12 nuclear receptor activators, primary screen, cell-based, luminescence, HEK293, GRIP1 co-expression, lit1-tk-luc | Nuclear hormone receptor DAF-12 (Strongyloides stercoralis) | HEK293 ssDAF-12/GRIP1 lit1-tk-luc reporter; % of 3 µM dafachronic acid response | activation, % at 6.8 µM | 1% of 370,000 active | AID 652126, 2013;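 active means activation above the mean over all tested compounds plus 3 SD, cut at about 0.9% in these data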;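 further: 0% = DMSO-only wells and 100% = 3 µM delta7-dafachronic acid wells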
# hgDAF-12 ag = H. glycines DAF-12 receptor agonists, primary screen, cell-based, luminescence, HEK293, GAL4 fusion, UAS-luciferase; HEK293 GAL4-hgDAF12 UAS-luciferase reporter, agonist luminescence; normalized to butyrate control; activation, % at 6.8 µM; 1.8% of 370,000 active;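 active means activation above a cutoff set at the mean of all screened compounds plus 3 SD, cut at about 10% in these data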;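 further: 0% = DMSO wells and 100% = sodium butyrate wells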
# hcDAF-12 act = H. contortus DAF-12 nuclear receptor activators, primary screen, cell-based, luminescence, HEK293, lit1-tk-luc reporter. HEK293 hcDAF-12 lit1-tk-luc reporter; 0% DMSO, 100% Δ7-dafachronic acid. 1.4% of 370,000 active. activation, % at 6.8 µM;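 active means activation above the mean of all tested compounds plus 3 SD, cut at about 5.5% in these data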;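 further: 100% = response to 3 µM Δ7-dafachronic acid high control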
# DAX1 conf = DAX1 (NR0B1) inhibitors relieving SF-1 repression, confirmation, cell-based, luminescence, HEK293T, full-length DAX-1, SF-1 activated StAR promoter; shares compounds with DAX1 inh-2; HEK293T StAR-promoter luciferase reporter, SF-1/DAX-1 repression; inhibition, % at 6.8 µM; 87% of 2,400 active; AID 652134, 2013;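 active means inhibition above the average of every tested compound plus 3 SD, cut at about 3.8% in these data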;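 further: 0% = DAX-1 cells with DMSO and 100% = no DAX-1 control cells with DMSO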
# SF1 AF2mut Luc = StAR reporter signal changes without DAX1, counter-screen for DAX1 inhibitor project, cell-based, luminescence, AF-2 mutant SF-1, transactivation | AID 652136, 2013 | shares compounds with DAX1 inh-2 | HEK293 StAR-luciferase, SF-1 AF2 mutant | 78% of 2,400 active | inhibition, % at 6.8 µM;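 active means inhibition above the mean of all tested compounds plus 3 SD, cut at about 3% in these data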;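 further: 0% = DAX-1 transfected cells with DMSO and 100% = cells without DAX-1 with DMSO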
# LXRb hcDAF ctr = LXR agonists, Gal4 luciferase reporter, confirmation, counter-screen for hcDAF-12 agonist project, cell-based, luminescence, HEK293, H. contortus campaign. shares compounds with hcDAF-12 act. activation, % at 6.8 µM. 3,400 tested, under 10 active. HEK293 Gal4-LXR tk-luc reporter, 24 h; normalized: DMSO 0%, positive control 100%;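 active means mean percent activation of the reporter above a cutoff set as the average over tested compounds plus their standard deviation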
# Target sequence (P55055 whole entry, looked up, the tested form may be a part): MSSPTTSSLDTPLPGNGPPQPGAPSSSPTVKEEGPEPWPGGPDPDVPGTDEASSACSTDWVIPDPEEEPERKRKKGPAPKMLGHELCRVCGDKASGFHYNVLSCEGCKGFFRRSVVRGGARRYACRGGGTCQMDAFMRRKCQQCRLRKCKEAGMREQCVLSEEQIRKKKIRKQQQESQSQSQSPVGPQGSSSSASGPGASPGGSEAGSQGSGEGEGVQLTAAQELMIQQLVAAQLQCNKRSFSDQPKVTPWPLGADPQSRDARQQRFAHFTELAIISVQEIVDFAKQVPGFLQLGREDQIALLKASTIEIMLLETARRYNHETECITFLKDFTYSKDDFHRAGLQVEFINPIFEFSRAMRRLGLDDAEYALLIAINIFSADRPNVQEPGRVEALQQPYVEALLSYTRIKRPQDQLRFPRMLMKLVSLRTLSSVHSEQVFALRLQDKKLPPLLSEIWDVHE
# hcDAF12 ag = H. contortus DAF-12 receptor agonists, confirmation, cell-based, luminescence, HEK293, lit1-tk-luc, triplicate | HEK293 hcDAF-12 lit1-tk-luc reporter; % of Δ7-dafachronic acid response | activation, % at 6.8 µM | 61% of 3,400 active | shares compounds with hcDAF-12 act | AID 743032, 2013;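 active means mean activation across triplicate tests above the threshold derived from the earlier primary screen, cut at about 5.5% in these data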;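 further: 0% = DMSO only wells and 100% = 3 µM Δ7-dafachronic acid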
# hgDAF12 conf = H. glycines DAF-12 receptor agonists, confirmation, cell-based, luminescence, HEK293, GAL4-LBD fusion; shares compounds with hgDAF-12 ag; HEK293 GAL4-hgDAF12 luciferase reporter, agonist mode; percent of butyrate response; activation, % at 6.8 µM; 80% of 3,300 active;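 active means mean activation over triplicate wells above the hit cutoff derived from the earlier primary screen, cut at about 11% in these data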;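 further: 0% = DMSO low control and 100% = 2 mM sodium butyrate high control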
# LXR ag 2 = LXR agonists, Gal4 luciferase reporter, confirmation, counter-screen for hgDAF-12 agonist project, cell-based, luminescence, HEK293, H. glycines campaign. 24 h. AID 743051, 2013. activation, % at 6.8 µM. 3,300 tested, under 10 active. shares compounds with hgDAF-12 ag;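 active means mean activation of the triplicate above a set limit carried over from the primary screen, none filed active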
# * = called active by the depositor; . = no result shown.
SMILES,DAX1 inh-1,DAX1 inh-2,ssDAF-12 act,hgDAF-12 ag,hcDAF-12 act,DAX1 conf,SF1 AF2mut Luc,hgDAF12 conf,LXR ag 2,others
O=C(Nc1ccc(F)cc1)/C(Cl)=C/c1ccccc1,9.9*,4.6*,2.2*,25*,5,13*,10*,20*,1,
O=C(Nc1cccc(Cl)c1)c1cnccn1,0,0,0,3,-1,.,.,.,.,
Cc1ccc(/C=N/Nc2ccc3ccccc3n2)o1,-3,11*,1.1*,22*,8.8*,5.8*,1,11*,1,LXRb hcDAF ctr=2;hcDAF12 ag=10*
CCc1ccc(NC(=O)c2cc(C)on2)cc1,1,5.8*,-1,13*,7.8*,11*,4.9*,13*,1,LXRb hcDAF ctr=1;hcDAF12 ag=6.8*
Cc1ccc(C)c(C(=O)CCC(=O)N2CCN(c3ncccn3)CC2)c1,0,1,-1,2,1,.,.,.,.,
CCCCCCn1cnc2c(oc3nc4c(cc32)CCCC4)c1=O,-1,1,-1,7,0,.,.,.,.,
CCNC(=S)NNC(=O)c1cc(-c2ccc(OCC)cc2)nc2ccccc12,-5,7.7*,1.3*,16*,9.0*,17*,8.6*,25*,1,LXRb hcDAF ctr=2;hcDAF12 ag=12*
Cc1ccc(O)c(C2=Nc3ccccc3N=C(c3cccc([N+](=O)[O-])c3)C2)c1,2,-1,0,7,3,.,.,.,.,
C(=C\c1ccccc1)/C=N/Nc1nc2ccccc2s1,5.7*,5.3*,2.2*,19*,16*,14*,11*,20*,1,LXRb hcDAF ctr=1;hcDAF12 ag=9.6*
COc1ccc(CN2C(=O)CSCC2(C)C(=O)Nc2c(C)cccc2C)cc1 (centres undefined),.,1,-1,3,0,.,.,.,.,
O=C(NCc1ccco1)c1ccc(-c2ccc(Cl)cc2)o1,-1,0,-1,8,-1,.,.,.,.,
COC(=O)NCN1C(=O)C2C3C=CC(C3)C2C1=O (centres undefined),-1,0,-1,1,-1,.,.,.,.,
